# Inconclusive results are not listed. Active and inactive are the calls of the source. Unless noted, how the calls were made is not given here.
# How the values were obtained:
# [1] = qHTS profiling of the MIPE4 collection as inhibitors of Plasmodium falciparum (3D7) proliferation (AID 743344);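 further: scaled between DMSO vehicle wells and 0.29 µM artemisinin as full inhibition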; conditions: P. falciparum 3D7 in erythrocytes, SYBR Green DNA fluorescence, 72 h; at 28.5 µM unless noted
# In short: (§1)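 Parasite DNA was quantified by SYBR Green I fluorescence (ex 485, em 535 nm) after overnight lysis in saponin/Triton buffer at room temperature. Cultures at 0.3% parasitemia and 2.5% hematocrit were first exposed to compound for 72 h at 37 C; signals were normalised to artemisinin (0.29 uM) and vehicle wells.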
# [2] = qHTS profiling of the MIPE4 collection as inhibitors of Plasmodium falciparum (DD2) proliferation (AID 743345); conditions: P. falciparum Dd2 in erythrocytes, SYBR Green DNA, 72 h; at 28.5 µM unless noted
# In short: as §1
# [3] = qHTS profiling of the MIPE4 collection as inhibitors of Plasmodium falciparum (DD2) proliferation (Rep 2) (AID 743346); conditions: P. falciparum Dd2 in erythrocytes, SYBR Green DNA, 72 h; at 28.5 µM unless noted
# In short: as §1
# [4] = qHTS profiling of the MIPE4 collection as inhibitors of Plasmodium falciparum (HB3) proliferation (AID 743347);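 further: plate controls were DMSO vehicle wells for no effect and artemisinin wells for full effect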; conditions: P. falciparum HB3 in erythrocytes, SYBR Green DNA, 72 h; at 28.5 µM unless noted
# In short: as §1
# [5] = High-throughput drug toxicity screening in the BPDCN cell line Gen2.2 (AID 1224824); conditions: Gen2.2 BPDCN cells; at 45.8 µM (top of the series) unless noted;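 further: cells exposed to compounds for 48 h before reading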
# In short: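 Readout is ATP luminescence from Gen2.2 cells after two days of drug exposure in serum-containing medium at 37 °C. Values express percent activity, with vehicle defining full signal and 9.2 uM bortezomib defining zero.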
# [6] = High-throughput drug toxicity screening in the BPDCN cell line Cal-1 (AID 1224825); conditions: Cal-1 BPDCN cell viability, qHTS; at 45.8 µM (top of the series) unless noted
# In short: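 Percent activity derived from CellTiter-Glo luminescence, scaling DMSO to 100% and 9.2 uM final bortezomib to 0%. BPDCN Cal-1 cells (500/well, RPMI plus 10% FBS) incubated with compounds 48 hours at 37C before reading.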
# [7] = qHTS assay for measurement of the activity of small molecule inhibitors on Zika virus induced Caspase-3 activity in human iPSC derived neural progenitor cells (hNPCs) (AID 1224857; active means well fitted curve in the direction sought with a large enough effect; an effect the other way counts as inactive or inconclusive; further: nearly all actives have a fitted effect of over 65% in size; further: potency means the concentration at half of the fitted maximal effect)
# In short: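 Percent inhibition of virus-induced caspase-3/7 luminescence (Caspase-Glo), scaled between uninfected cells and Zika-infected cells. hNPCs received compound 1 hr before ZIKV at 2 FFU/cell, with 6 hours infection at 37 C.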
# [8] = qHTS assay for measurement of the activity of small molecule inhibitors on Zika virus induced Caspase-3 activity in human astrocytoma cells (AID 1224859; active means well fitted curve in the direction sought with a large enough effect; an effect the other way counts as inactive or inconclusive;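 further: plate controls were ZIKV-infected untreated cells for no effect and uninfected cells for full effect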)
# In short: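 Luminescent caspase-3/7 read-out (30 min reagent, room temperature) in human SNB-19 cells infected 6 h with ZIKV (2 FFU/cell) after 1 h compound pre-incubation; Data were normalised to uninfected and infected wells.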
# [9] = qHTS Screen of the MIPE 4.0 Collection Against Ewings Sarcoma (RDES) (AID 1259252; active means well fitted curve in the direction sought with a large enough effect; an effect the other way counts as inactive or inconclusive; further: nearly all actives have a fitted effect of over 35% in size; further: potency means the concentration at half of the fitted maximal effect)
# In short: (§2)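 Cells plated in serum-containing RPMI (5% FBS) and treated with compound dilutions for 48 h. Readout luminescent viability; normalization relied on vehicle (no inhibition) and media-only columns (full inhibition).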
# [10] = qHTS Screen of the MIPE 4.0 Collection Against Ewings Sarcoma (TC71) (AID 1259253; active means well fitted curve in the direction sought with a large enough effect; an effect the other way counts as inactive or inconclusive; further: nearly all actives have a fitted effect of over 40% in size; further: potency means the concentration at half of the fitted maximal effect)
# In short: as §2
# [11] = qHTS Screen of the MIPE 4.0 Collection Against Ewings Sarcoma (TC32) (AID 1259256; active means well fitted curve in the direction sought with a large enough effect; an effect the other way counts as inactive or inconclusive; further: nearly all actives have a fitted effect of over 45% in size; further: potency means the concentration at half of the fitted maximal effect)
# In short: as §2
# [12] = qHTS profiling for inhibitors of Plasmodium falciparum (DD2) proliferation (AID 743323); conditions: lower = more inhibition; at 28.7 µM (top of the series) unless noted
# In short: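 Parasite DNA quantified by SYBR Green fluorescence (ex 485, em 535 nm) after saponin/Triton lysis and overnight dark incubation. Cultures: 0.3% parasitemia, 2.5% hematocrit, 72 h, 37 C; data scaled between DMSO and 0.29 uM artemisinin.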
# [13] = qHTS profiling for inhibitors of Plasmodium falciparum (HB3) proliferation (AID 743324; active means well fitted curve in the direction sought with a large enough effect; an effect the other way counts as inactive or inconclusive;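 further: 100% = DMSO vehicle wells and 0% = artemisinin-treated control wells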); conditions: Plasmodium falciparum HB3 blood-stage proliferation; at 28.7 µM (top of the series) unless noted
# In short: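 SYBR Green fluorescence (485 ex/535 em) of lysed cultures, incubated overnight at room temperature in the dark, quantifies parasite DNA. Infected erythrocytes at 0.3% parasitemia and 2.5% hematocrit were exposed 72 h; values normalized to DMSO and 0.29 uM artemisinin controls.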
# [14] = qHTS assay to identify small molecule inhibitors of chordoma cells - UCH-1 (AID 1259355; active means well fitted curve in the direction sought with a large enough effect; an effect the other way counts as inactive or inconclusive; further: on the % scale 0 is the no-effect control and ±100 the full control effect; nearly all actives have a fitted effect of over 55% in size)
# In short: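 800 cells/well, overnight attach; compounds pinned at 15 concs, then auranofin/camptothecin/doxorubicin/rubitecan/topotecan combo added; 48hr 37 C, 5% CO2; CellTiter-Glo, 30min RT, luminescence.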
# [15] = qHTS assay to identify small molecule inhibitors of chordoma cells - UCH-2 (AID 1259356; active means well fitted curve in the direction sought with a large enough effect; an effect the other way counts as inactive or inconclusive; further: on the % scale 0 is the no-effect control and ±100 the full control effect)
# [16] = Identifying Small Molecule Inhibitors of Pancreatic Cancer Stem Cells (A278, Adherent) (AID 1259361; active means well fitted curve in the direction sought with a large enough effect; an effect the other way counts as inactive or inconclusive;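 further: viability read after 48 h compound exposure; 100% = DMSO-treated cells and 0% = cell-free media-only wells; nearly all actives have a fitted effect of over 35% in size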)
# In short: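 Pre-formed 14-day tumor spheroids or adherent cells dosed and incubated 48 h, 37C, 5% CO2. Viability assessed by CellTiter-Glo.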
# [17] = Identifying Small Molecule Inhibitors of Pancreatic Cancer Stem Cells (Panc1, Adherent) (AID 1259362; active means well fitted curve in the direction sought with a large enough effect; an effect the other way counts as inactive or inconclusive;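 further: compound exposure lasted 48 h before the viability read; plate controls were DMSO-treated cells for no effect and cell-free media wells for full effect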); conditions: Potency: viability
# In short: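 Viability is scored by CellTiter-Glo luminescence 48 h after dosing, expressed as percent activity against vehicle and no-cell references. Spheroid formats rely on cells cultured 14 days in stem cell media beforehand.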
# [18] = qHTS Screen of the MIPE 4.0 Collection Against Ewings Sarcoma (EW8) (AID 1259255; active means well fitted curve in the direction sought with a large enough effect; an effect the other way counts as inactive or inconclusive;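 further: 100% = DMSO-treated cells and 0% = medium-only wells without cells; nearly all actives have a fitted effect of over 35% in size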)
# In short: as §2
# [19] = Identifying Small Molecule Inhibitors of Pancreatic Cancer Stem Cells (A2780, Spheroid) (AID 1259357; active means well fitted curve in the direction sought with a large enough effect; an effect the other way counts as inactive or inconclusive;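 further: spheroids pre-formed over 14 days in stem cell medium on hydrogel; compound exposure lasted 48 h before the ATP luminescence read; 100% = DMSO treated cells and 0% = wells without cells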); conditions: Potency: A2780 spheroid viability
# In short: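 Spheroids grown 14 days in stem cell media on hydrogel-coated nonadherent plates; 2D lines seeded directly. Compounds added after 4 h attachment, 48 h at 37C, 5% CO2; CellTiter-Glo luminescence normalized to DMSO (no inhibition) and no-cell wells (full inhibition).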
Structure (SMILES),"parasite growth, % of DMSO control [1]","parasite growth remaining, % of DMSO control (lower = more inhibition) [2]","parasite growth, % of control (lower = inhibition) [3]","growth, % of control [4]","cell viability, % of control (lower = more cytotoxic) [5]",viability (% of control) [6],Potency [7],Potency [8],Potency [9],Potency [10],Potency [11],"activity, percent of control [12] [%]","remaining proliferation (% of control), lower = more inhibition [13] [%]",outcome [14],outcome [15],IC50 (viability decrease) [16],Potency [17],Potency [18],Potency [19]
CNc1nc(-c2ccc3c(N)n[nH]c3c2)cc(N2C[C@@H](C(=O)NC3CCCCC3)CC[C@@H]2C)n1,5.06%,8.54%,11.4%,4.91%,6.94%,18.1%,inactive,inactive,6.62 µM (active),20.9 µM (active),6.62 µM (active),,,,,,,,
COc1cc2c(cc1OC)CC(=O)N(CCCN(C)C[C@H]1Cc3cc(OC)c(OC)cc31)CC2,92%,98.4%,55.5%,79.8%,163%,106%,inactive,inactive,16.6 µM (active),16.6 µM (active),,102,77.1,inactive,inactive,inactive,inactive,,
CC=C1C2C=C(C)CC1(N)c1ccc(=O)[nH]c1C2 (configuration not stated),100%,,,,164%,128%,inactive,inactive,inactive,23.5 µM (active),,,,,,,,,
COc1nc(C)cnc1NS(=O)(=O)c1cccnc1-c1ccc(-c2nnco2)cc1,100%,100%,74.5%,100%,379%,142%,inactive,inactive,inactive,,inactive,88,91.9,,,inactive,inactive,inactive,
N#CC1(c2cccc(C(=O)Nc3cc(Oc4ccc5nc(NC(=O)C6CC6)sc5n4)ccc3F)c2Cl)CC1,14.7%,,30.3%,9.87%,7.3%,43.3%,inactive,inactive,16.6 µM (active),16.6 µM (active),,,,,,,,,
NC1(C(=O)N[C@@H](CCO)c2ccc(Cl)cc2)CCN(c2ncnc3[nH]ccc23)CC1,32.2%,85.9%,,97.9%,6.91%,27.4%,inactive,inactive,3.72 µM (active),16.6 µM (active),16.6 µM (active),,,,,,,,
COc1ccc(-c2ccc3ncc4c(c3c2)n(-c2ccc(N3CCNCC3)c(C(F)(F)F)c2)c(=O)n4C)cn1,7.25%,6.37%,9.13%,3.39%,0.968%,0.939%,inactive,inactive,0.0469 µM (active),0.0059 µM (active),,,,,,,,,
Cc1cnc(CNC(=O)c2c(=O)c3ccc(N4CCCN(C)CC4)nc3n3c2sc2ccccc23)cn1,6.1% [at 9.64 µM],8.18% [at 9.64 µM],13.1% [at 9.64 µM],3.84% [at 9.64 µM],230% [at 23.2 µM],1.44% [at 23.2 µM],inactive,inactive,7.24 µM (active),7.24 µM (active),inactive,,,,,,,,
COc1cc2ncn(-c3cc(OCc4ccccc4S(C)(=O)=O)c(C#N)s3)c2cc1OC,76.2%,103%,75.9%,90.8%,146%,95.9%,inactive,inactive,16.6 µM (active),3.32 µM (active),,,,,,,,,
C[C@@H](O)[C@H]1C(=O)N2C(C(=O)OCOC(=O)C(C)(C)C)=C(SC3CN(C4=NCCS4)C3)[C@H](C)[C@H]12,66%,,107%,104%,58.2%,39.5%,inactive,inactive,inactive,inactive,,,,,,,,,
Cc1ccc(S(=O)(=O)Nc2nc3ccccc3nc2Nc2ccc3nsnc3c2)cc1,25.4% [at 9.64 µM],,36% [at 9.64 µM],77.4% [at 9.64 µM],7.38% [at 23.2 µM],14.1% [at 23.2 µM],inactive,inactive,8.12 µM (active),12.9 µM (active),16.2 µM (active),,,,,,,,
CC(=O)NCCC(=O)N[C@@H](CCC(N)=O)C(=O)N[C@@H](CO)C(=O)N[C@@H](CCC(N)=O)C(=O)N[C@@H](CCC(N)=O)C(=O)N[C@H](C(=O)N[C@@H](Cc1ccccc1)C(=O)N[C@]1(C)CCCCCCC=CCCC[C@@](C)(C(=O)N[C@@H](CCC(N)=O)C(=O)N[C@@H](CC(N)=O)C(N)=O)NC(=O)[C@H](CC(C)C)NC(=O)[C@H](CC(C)C)NC(=O)[C@@H](CCCNC(=N)N)NC(=O)[C@H](Cc2c[nH]c3ccccc23)NC(=O)[C@H](CC(C)C)NC(=O)[C@H](CC(N)=O)NC1=O)[C@H](C)O,86.3%,41.2%,28.5%,30.1%,27%,78.7%,inactive,inactive,18.7 µM (active),20.9 µM (active),,68.3,66.8,,,,inactive,,inactive
C[C@@H](N)c1ccc(C(=O)Nc2ccnc3[nH]ccc23)cc1,49.7%,78.2%,49.3%,67.7%,6.34%,12.2%,26.4 µM (active),inactive,18.7 µM (active),16.6 µM (active),,,,,,,,,
O=C(CO)N1CCC(c2[nH]nc(-c3ccc(Cl)cc3)c2-c2ccncn2)CC1,25.8%,82.9%,53.8%,30.6%,421%,97.4%,inactive,inactive,inactive,inactive,,,,,,,,,
